Drawing on PubChem BioAssay (NCI), this text covers growth for 11 compounds.

The structures appear in SMILES notation. Several values for one entry are separate records, joined by “and”; a condition that tells them apart may be missing. Equal entries are not always repeated. This is part of a sample that, as a whole, favours compounds with a hit. Of some 83,000 tested, about 20% had one in any assay.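 Percent growth is the endpoint: 0 to 100 indicates growth inhibition (40 means 60% inhibition), 0 means no net growth, and negative values indicate cell death.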 Activity calls are given as the source filed them. The calls were made as follows: active = growth percent below 10; inactive = the rest.

For the experiment, the system named is MDA-MB-468 breast. Description: NCI-60 one-dose screen, 48 h (100 = growth as untreated, 0 = no growth, -100 = all killed). The following applies: 10 µM unless noted.
For `Cc1nc2cnc(N)c(C#Cc3cncc(C(=O)Nc4ccc(CN5CCN(C)CC5)c(C(F)(F)F)c4)c3)c2nc1C`, the growth is 55.8% (inactive).
In the case of `O=C1/C=C/[C@@H](O)[C@@H]2C[C@@H](O)C[C@H]2/C=C/CCC[C@H](CO)O1`, the growth was -20.1% (active).
Take `CCN(CC)CCOc1ccc(Cl)c(C)c1`: the growth was 103% (inactive).
To `CC1OC(O[C@@H]2C(O)C(CO)OC(O[C@H]3COC(O[C@H]4CC[C@]5(C)[C@H]6CC[C@]78OC[C@@]9(CC[C@](C)(C=O)C[C@H]97)[C@H](O)C[C@@]8(C)[C@]6(C)CC[C@H]5C4(C)C)[C@@H](OC4OC(CO)[C@@H](O)[C@@H](O)[C@@H]4O)[C@@H]3O)[C@H]2OC2OC[C@@H](O)[C@@H](O)[C@@H]2O)[C@@H](O)[C@@H](O)[C@H]1O` (stereo partly specified) belongs 34.5% (inactive); to `N#Cc1ccc(/C=C/C(=O)c2ccccc2)cc1`, 43.5% (inactive) and 48.9% (inactive); to `C/C(=N\OC(=O)Nc1ccccc1)c1ccccc1`, 83.2% (inactive).
To `C=CC(=O)Nc1ccc(Oc2nccc(Nc3nnc(-c4ccc(C)cc4)s3)n2)cc1` belongs 111% (inactive); to `CCCCC1(O)CCCCC1`, 94.9% (inactive).
Take `COC(=O)/C=C/c1cc(OC)c2c(c1)[C@@H](C(=O)OC)[C@H](c1ccc(OC)c(OC)c1)O2`: the growth was 50.9% (inactive).
To `CCCc1cc(=O)oc2c(C(=O)CC(C)C)c(O)c(CC=C(C)C)c(O)c12` belongs 1.81% (active).
As to `C=CCn1c(SCC(=O)Nc2ccc(C(=O)/C=C/c3cccc([N+](=O)[O-])c3)cc2)nnc1-c1c[nH]c2ccccc12`, the growth is 81.9% (inactive).
